From PubChem BioAssay (NCI)
This is part of a sample that, as a whole, favours compounds with a hit. Of some 83,000 tested, about 20% had one in any assay.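 Negative percent growth values reflect cell death: -40 means 40% of the cells present at the start died, and -100 means all died.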 The source made the active and inactive calls. How the source made its calls: active means growth percent below 10; inactive means the rest.

What was measured:
Assay in all cases: NCI-60 one-dose screen, 48 h (100 = growth as untreated, 0 = no growth, -100 = all killed)
Settings in all cases: 10 µM unless noted
SR leukemia = test system: SR leukemia
RPMI-8226 leukemia = test system: RPMI-8226 leukemia
OVCAR-8 ovarian = test system: OVCAR-8 ovarian
OVCAR-5 ovarian = test system: OVCAR-5 ovarian
SK-OV-3 ovarian = test system: SK-OV-3 ovarian
IGROV1 ovarian = test system: IGROV1 ovarian
OVCAR-3 ovarian = test system: OVCAR-3 ovarian
HS 578T breast = test system: HS 578T breast
NCI/ADR-RES ovarian = test system: NCI/ADR-RES ovarian
T-47D breast = test system: T-47D breast
BT-549 breast = test system: BT-549 breast
MDA-MB-435 melanoma = test system: MDA-MB-435 melanoma
SW-620 colon = test system: SW-620 colon
MCF7 breast = test system: MCF7 breast
HCT-116 colon = test system: HCT-116 colon
HCC-2998 colon = test system: HCC-2998 colon
KM12 colon = test system: KM12 colon
OVCAR-4 ovarian = test system: OVCAR-4 ovarian

Measured: growth

Cc1ccc(-c2[nH][nH]c(=O)c2-c2nc3ccccc3s2)cc1
inactive: SR leukemia 97.9% | RPMI-8226 leukemia 96.9% | OVCAR-8 ovarian 105% | OVCAR-5 ovarian 94.4% | SK-OV-3 ovarian 104% | IGROV1 ovarian 106% | OVCAR-3 ovarian 111% | HS 578T breast 97.3% | NCI/ADR-RES ovarian 98% | T-47D breast 103% | BT-549 breast 123% | MDA-MB-435 melanoma 100% | SW-620 colon 93.9% | MCF7 breast 97.1% | HCT-116 colon 100% | HCC-2998 colon 99.7% | KM12 colon 103%

COc1cc(-c2csc(NC(=O)c3cc(F)cc(C(F)(F)F)c3)n2)cc(OC)c1OC
active: RPMI-8226 leukemia -4.32% | MDA-MB-435 melanoma -16.2%
inactive: SR leukemia 16.1% | OVCAR-8 ovarian 37.7% | OVCAR-5 ovarian 82.7% | SK-OV-3 ovarian 54.3% | IGROV1 ovarian 43.8% | OVCAR-3 ovarian 12.2% | NCI/ADR-RES ovarian 49.8% | T-47D breast 19.3% | BT-549 breast 41.2% | SW-620 colon 32.4% | MCF7 breast 20.9% | HCT-116 colon 16.5% | HCC-2998 colon 72.2% | KM12 colon 26.6%

O=C1c2c(c3c4cccc(F)c4[nH]c3c3ccc4ccccc4c23)C(=O)N1O
active: SR leukemia 7.28% | RPMI-8226 leukemia 0.257%
inactive: OVCAR-5 ovarian 103% | OVCAR-4 ovarian 56.6% | SK-OV-3 ovarian 75.5% | IGROV1 ovarian 35.2% | OVCAR-3 ovarian 36% | HS 578T breast 62.1% | NCI/ADR-RES ovarian 64.2% | T-47D breast 19.6% | BT-549 breast 52.7% | MDA-MB-435 melanoma 60.7% | SW-620 colon 31.2% | MCF7 breast 19.4% | HCT-116 colon 16.9% | HCC-2998 colon 76.3%

NC(=NCCCOc1ccc(F)cc1)Nc1ccc(I)cc1
inactive: SR leukemia 58% | RPMI-8226 leukemia 64.8% | OVCAR-8 ovarian 89.3% | OVCAR-4 ovarian 45.7% | SK-OV-3 ovarian 81.8% | IGROV1 ovarian 66.3% | OVCAR-3 ovarian 80.5% | HS 578T breast 84.6% | T-47D breast 28.2% | BT-549 breast 74.8% | MDA-MB-435 melanoma 64.4% | SW-620 colon 67.1% | MCF7 breast 10% | HCT-116 colon 58.7% | HCC-2998 colon 29.2% | KM12 colon 87.8%

Cn1c2ccccc2c2c3c(c4c5ccccc5n(C)c4c21)C(=O)OC3
inactive: SR leukemia 83.9% | RPMI-8226 leukemia 89.9% | OVCAR-8 ovarian 98.6% | OVCAR-4 ovarian 96.9% | SK-OV-3 ovarian 100% | IGROV1 ovarian 78% | OVCAR-3 ovarian 102% | HS 578T breast 97.4% | NCI/ADR-RES ovarian 95.5% | T-47D breast 95.2% | BT-549 breast 97.2% | MDA-MB-435 melanoma 103% | SW-620 colon 88% | MCF7 breast 92.1% | HCT-116 colon 93.8% | HCC-2998 colon 99.7% | KM12 colon 97.2%

OC(c1ccc(F)c(C(F)(F)F)c1)c1cnccc1NC1CCCCC1 (stereo not drawn)
active: HCC-2998 colon -51%
inactive: SR leukemia 16.6% | RPMI-8226 leukemia 16.9% | OVCAR-8 ovarian 81.8% | OVCAR-4 ovarian 64.8% | SK-OV-3 ovarian 103% | IGROV1 ovarian 70% | OVCAR-3 ovarian 72.3% | HS 578T breast 77.3% | NCI/ADR-RES ovarian 74.7% | T-47D breast 41.5% | BT-549 breast 90.5% | MDA-MB-435 melanoma 78.5% | SW-620 colon 58.3% | MCF7 breast 58.4% | HCT-116 colon 36.4% | KM12 colon 70.6%

COc1cc2c(c(O)c1Cl)C(=O)c1c(O)cc(C[C@H](C)O)cc1[C@H]2[C@H]1c2cc(C[C@H](C)O)cc(O)c2C(=O)c2c1cc(OC)c(Cl)c2O
inactive: SR leukemia 12.3% | RPMI-8226 leukemia 14.1% | OVCAR-8 ovarian 12.8% | OVCAR-4 ovarian 12.7% | IGROV1 ovarian 10.4% | HS 578T breast 11% | NCI/ADR-RES ovarian 71.3% | T-47D breast 10.5% | BT-549 breast 17.2% | MDA-MB-435 melanoma 11.3% | SW-620 colon 17.8% | HCC-2998 colon 25.9% | KM12 colon 11.2%
active: SK-OV-3 ovarian 8.1% | OVCAR-3 ovarian -20.4% | MCF7 breast 7.74% | HCT-116 colon 9.53%

Cc1cccc(C)c1N=c1oc2ccc(Cl)cc2nc1-c1ccccc1O
inactive: SR leukemia 51.9% | RPMI-8226 leukemia 82.9% | OVCAR-8 ovarian 91.4% | OVCAR-4 ovarian 78.4% | SK-OV-3 ovarian 92.8% | IGROV1 ovarian 88.3% | OVCAR-3 ovarian 102% | HS 578T breast 84.3% | T-47D breast 37.8% | BT-549 breast 107% | MDA-MB-435 melanoma 99.3% | SW-620 colon 91% | MCF7 breast 67.9% | HCT-116 colon 76.6% | HCC-2998 colon 93.8% | KM12 colon 98.9%

C=C1C(=O)O[C@H]2[C@H]1CC/C(COC(=O)NCc1c[nH]c3ccc(Br)cc13)=C\CC[C@@]1(C)O[C@@H]21
active: SR leukemia 7.54% | RPMI-8226 leukemia -29.2% | OVCAR-8 ovarian -41.7% | OVCAR-4 ovarian 4.97% | IGROV1 ovarian -46.8% | OVCAR-3 ovarian -87.5% | T-47D breast -68% | BT-549 breast -52.3% | MDA-MB-435 melanoma -56.5% | SW-620 colon -71.3% | HCT-116 colon -83.1%
inactive: SK-OV-3 ovarian 86.9% | HS 578T breast 34.3% | NCI/ADR-RES ovarian 43.5% | MCF7 breast 16.6% | HCC-2998 colon 53.3% | KM12 colon 19.5%

COc1cc2cc(CN3CCN(c4nccc(-c5ccc6ccccc6c5)n4)CC3)c(=O)[nH]c2cc1OC
inactive: RPMI-8226 leukemia 61.2% | OVCAR-8 ovarian 28.9% | OVCAR-4 ovarian 53.4% | SK-OV-3 ovarian 99.6% | IGROV1 ovarian 92% | OVCAR-3 ovarian 39% | HS 578T breast 95.4% | NCI/ADR-RES ovarian 85.9% | T-47D breast 81.5% | BT-549 breast 95.6% | MDA-MB-435 melanoma 91.1% | MCF7 breast 42.8% | HCC-2998 colon 101% | KM12 colon 83.4%
active: SR leukemia -23.1% | SW-620 colon -55% | HCT-116 colon -25.4%

CCCC/C=N/NC(=S)NCc1ccccc1
inactive: SR leukemia 95% | RPMI-8226 leukemia 97.6% | OVCAR-8 ovarian 97.5% | OVCAR-4 ovarian 96.3% | SK-OV-3 ovarian 88.9% | IGROV1 ovarian 110% | OVCAR-3 ovarian 104% | T-47D breast 88.3% | BT-549 breast 102% | MDA-MB-435 melanoma 98.4% | SW-620 colon 96.1% | MCF7 breast 87.7% | HCT-116 colon 90.9% | HCC-2998 colon 109% | KM12 colon 104%

C=C(C)[C@@H]1CC[C@]2(C(=O)N3CCN(C)CC3)CC[C@]3(C)[C@H](CC[C@@H]4[C@@]5(C)C/C(=C/c6cccnc6)C(=O)C(C)(C)[C@@H]5CC[C@]43C)[C@@H]12
inactive: SR leukemia 19.9% | RPMI-8226 leukemia 21.2% | OVCAR-8 ovarian 56.2% | OVCAR-4 ovarian 49.2% | SK-OV-3 ovarian 83.8% | IGROV1 ovarian 96% | OVCAR-3 ovarian 57.5% | HS 578T breast 76.4% | NCI/ADR-RES ovarian 64.2% | T-47D breast 54.2% | BT-549 breast 83.2% | MDA-MB-435 melanoma 69.4% | SW-620 colon 48.1% | MCF7 breast 27.2% | HCT-116 colon 25.3% | HCC-2998 colon 77.5% | KM12 colon 54.7%

CC(=O)[C@@H]1CC[C@]2(C(N)=O)CC[C@]3(C)[C@H](CC[C@@H]4[C@@]5(C)CCCNC(C)(C)[C@@H]5CC[C@]43C)[C@@H]12
inactive: SR leukemia 43.7% | RPMI-8226 leukemia 61.7% | OVCAR-8 ovarian 98% | OVCAR-4 ovarian 84.6% | SK-OV-3 ovarian 108% | IGROV1 ovarian 93.6% | OVCAR-3 ovarian 89.3% | HS 578T breast 84.4% | NCI/ADR-RES ovarian 90.6% | T-47D breast 93.9% | BT-549 breast 87.1% | MDA-MB-435 melanoma 83.9% | SW-620 colon 90.4% | MCF7 breast 72.1% | HCT-116 colon 65.1% | HCC-2998 colon 92% | KM12 colon 90.5%

c1ccc2c(-c3c[nH]c4ccccc34)c3c(cc2c1)[nH]c1ccccc13
active: MDA-MB-435 melanoma -3.69%
inactive: SR leukemia 29.4% | RPMI-8226 leukemia 54.5% | OVCAR-8 ovarian 90.7% | OVCAR-4 ovarian 57.8% | SK-OV-3 ovarian 84.5% | IGROV1 ovarian 69% | OVCAR-3 ovarian 59.3% | HS 578T breast 84.1% | NCI/ADR-RES ovarian 56.6% | T-47D breast 33.8% | BT-549 breast 67.4% | SW-620 colon 42.6% | MCF7 breast 30.9% | HCT-116 colon 46.9% | HCC-2998 colon 82.8% | KM12 colon 35.7%

Brc1ccc(Nc2csc(-c3ccccn3)n2)cc1
inactive: SR leukemia 97.3% | RPMI-8226 leukemia 98% | OVCAR-8 ovarian 98.6% | OVCAR-4 ovarian 101% | SK-OV-3 ovarian 82.8% | IGROV1 ovarian 63.4% | OVCAR-3 ovarian 95.7% | HS 578T breast 92.4% | NCI/ADR-RES ovarian 93.5% | T-47D breast 82.6% | BT-549 breast 101% | MDA-MB-435 melanoma 100% | SW-620 colon 71% | MCF7 breast 87.2% | HCT-116 colon 88.8% | HCC-2998 colon 92.2% | KM12 colon 72.7%

C[C@H]1[C@H](C)CC[C@]2(C(=O)NCC#CCN3CCN(C)CC3)CC[C@]3(C)C(=CC[C@@H]4[C@@]5(C)Cc6c([nH]c7ccccc67)C(C)(C)[C@@H]5CC[C@]43C)[C@H]12
inactive: RPMI-8226 leukemia 67% | OVCAR-8 ovarian 90.2% | OVCAR-4 ovarian 83.2% | SK-OV-3 ovarian 86.9% | IGROV1 ovarian 93.6% | OVCAR-3 ovarian 82.6% | HS 578T breast 82.8% | NCI/ADR-RES ovarian 82.8% | T-47D breast 76.7% | BT-549 breast 99.6% | MDA-MB-435 melanoma 52.2% | SW-620 colon 57.5% | MCF7 breast 41.3% | HCT-116 colon 25.8% | HCC-2998 colon 76.6% | KM12 colon 75.2%
active: SR leukemia 4.29%

CN1CCN(C(=O)[C@]23CCC(C)(C)C[C@H]2C2=CC[C@@H]4[C@@]5(C)C/C(=C/c6ccncc6)C(=O)C(C)(C)[C@@H]5CC[C@@]4(C)[C@]2(C)CC3)CC1
inactive: OVCAR-8 ovarian 55.3% | OVCAR-4 ovarian 57.4% | SK-OV-3 ovarian 77.6% | IGROV1 ovarian 74.4% | OVCAR-3 ovarian 47.2% | HS 578T breast 50.4% | NCI/ADR-RES ovarian 56.3% | T-47D breast 37% | BT-549 breast 80.2% | MDA-MB-435 melanoma 48.2% | SW-620 colon 33.8% | MCF7 breast 18.1% | HCT-116 colon 16.4% | HCC-2998 colon 43.8% | KM12 colon 45.8%
active: SR leukemia 7.07% | RPMI-8226 leukemia 7.22%
